Compound activity from PubChem BioAssay.
An excerpt weighted towards active compounds, which were near 2.4% of everything screened.
D2 PAM-1 – potentiates the human D2 dopamine receptor allosterically; AID 624464; P14416; 0.23% of 360,000 active; DiscoveRx D2 beta-arrestin cells, luminescence, 90 min; 100% = 57 uM dopamine signal; potentiation, % (no concentration beside the values); in the data active means potentiation above about 50%; inconclusive means mostly about 30% to 49%
Target sequence (P14416 whole entry, looked up): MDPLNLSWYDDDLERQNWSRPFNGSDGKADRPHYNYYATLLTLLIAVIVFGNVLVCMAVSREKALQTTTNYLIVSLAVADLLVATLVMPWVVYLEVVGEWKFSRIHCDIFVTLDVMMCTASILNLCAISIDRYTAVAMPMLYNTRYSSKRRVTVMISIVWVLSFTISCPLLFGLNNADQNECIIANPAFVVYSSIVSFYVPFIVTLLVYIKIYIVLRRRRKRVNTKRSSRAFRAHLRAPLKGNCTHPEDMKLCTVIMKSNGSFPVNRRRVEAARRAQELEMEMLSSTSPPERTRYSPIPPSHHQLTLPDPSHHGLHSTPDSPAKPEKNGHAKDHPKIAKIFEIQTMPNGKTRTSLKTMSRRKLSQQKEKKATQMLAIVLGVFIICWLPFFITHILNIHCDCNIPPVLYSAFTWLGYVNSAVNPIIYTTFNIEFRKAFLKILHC
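PathHunter beta-arrestin assay in DiscoveRx D2 cells. Compounds were added with an EC20 of dopamine (50 nM final) for 90 min at 37 deg C. Luminescence was read 1 h after detection reagent, with 57 uM dopamine as the EC100 control.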
D2 PAM-2 – positively modulates the human D2 dopamine receptor allosterically. P14416. 0.34% of 340,000 active. potentiation, % at 10 µM. HEK293 T-REx D2, calcium flux, EC20 dopamine potentiation;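 active means potentiation over 3 SD above the plate norm, cut at about 30% in these data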; further: 0% is about no effect
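Calcium flux readout, no-wash dye, 1 read/s. Inducible HEK293 Trex D2 line, overnight 30 C. Compound alone 180 s (agonist flags), then EC20 dopamine, another 180 s to score potentiation.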
D2 ag-1 – agonists of human D2 dopamine receptor (beta-arrestin) | activation, % (test concentration not listed) | P14416 | AID 624465 | 0.084% of 360,000 active | DiscoveRx PathHunter D2 beta-arrestin, luminescence, 90 min; 100% = 57 uM dopamine signal; in the data active means activation above about 40%; inconclusive means between about 15% and that limit
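DiscoveRx PathHunter D2 beta-arrestin cells (2,100/well) attached overnight, then compound-stimulated 90 min at 37 C in HBSS/10 mM HEPES/0.1% Tween-20 buffer; beta-galactosidase complementation read by luminescence after 1 h at ambient temperature. Dopamine 57 uM final (EC100) as control.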
D2 ag-2 – D2 dopamine receptor (human) agonism; P14416; HEK293 T-REx D2 cells, calcium flux agonist mode; activation, % at 2 µM; 0.53% of 340,000 active; AID 485358;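 active means activation over 3 SD above normal in the single-dose calcium agonist read, cut at about 30% in these data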; further: 0% is about no effect
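Tetracycline-induced HEK293 T-REx cells with force-coupled D2 receptor, plated overnight at 30 C, loaded with no-wash calcium dye. After a 10 s baseline, compound was pin-added and calcium flux read kinetically for 180 s; calcium rises flagged agonists.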
D2 antag – antagonizes the human D2 dopamine receptor; HEK293 TREx D2 cells, calcium flux, dopamine EC80; inhibition, % at 10 µM; 2% of 340,000 active; in the data active means inhibition above about 30%; inactive means below that, where a call was filed; further: 0% is about no effect
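Compounds are added to dye-loaded, induced HEK293 T-REx cells coupled to calcium release via D2; after a 3 min kinetic read an EC80 dopamine stimulus is given and fluorescence is recorded for 3 more min.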
D3 arrestin ag – activates human D3 dopamine receptor beta-arrestin recruitment | shares compounds with D2 ag-2 | DiscoveRx D3 beta-arrestin cells, luminescence, 90 min | Potency, µM (top dose mostly 76.9 µM), without a hit: top-dose activation, hits mostly activators | 4% of 2,300 active;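 further: potency means the concentration at half of the fitted maximal effect; 100% = dopamine control response; nearly all actives have a fitted effect of over 70% in size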
D2 ag-3 – activates human D2 dopamine receptor in D3 counterscreen | 5.9% of 2,300 active | AID 720507 | shares compounds with D2 ag-2 | Potency, µM (top dose mostly 76.9 µM), for inactives: at the highest dose activation, hits mostly activators | DiscoveRx PathHunter D2 beta-arrestin, luminescence, 90 min; response scale: percent relative to full dopamine signal; further: potency means the concentration at half of the fitted maximal effect; % of control where 0% means no effect; nearly all actives have a fitted effect of over 70% in size
Active calls of the source: *; ? = inconclusive; . = no result given. Unless noted, the call rests on the fitted dose curve; in most records, active means well fitted activation curve with a large enough effect; inconclusive means small, poorly fitted or top-dose-only effect; inactive means flat fitted curve, though single readings scatter.

SMILES | D2 PAM-1 | D2 PAM-2 | D2 ag-1 | D2 ag-2 | D2 antag | D3 arrestin ag | D2 ag-3
COc1ccc(Oc2cc(C)c3ccccc3n2)cc1 | ? | -19.0 | ? | 43.9* | 44.6* | ? | ?
COc1ccc(OC)c(NC(=O)c2oc3c(c2C)-c2nn(Cc4ccc(Cl)cc4)cc2CC3)c1 | . | -2.5 | . | -0.9 | . | . | .
CN(C)S(=O)(=O)c1ccc(N2CCCC2)c(C(=O)NNC(=O)COc2cccc(F)c2)c1 | -4.1 | 2.3 | -1.2 | -0.2 | 23.7 | -6.6% | 0.2%
COc1ccccc1CNC(=O)CCC1N=C2c3ccccc3N=C(SCc3ccc(C)cc3C)N2C1=O (configuration not stated) | . | 3.6 | . | 0.3 | . | . | .
CC(C)CNC(=O)CN(C1CCCCC1)S(=O)(=O)c1ccccc1 | -1.6 | -8.0 | -3.1 | 0.0 | 25.2 | -7.5% | -2.4%
c1ccc(CCn2nnnc2CN2CCCc3ccccc32)cc1 | 1.1 | -5.1 | 1.2 | -0.2 | 8.8 | . | .
CS(=O)(=O)N(CCCC(=O)N1CCCCCC1)c1cccc(Cl)c1 | -10.0 | 7.7 | -3.9 | -0.4 | 26.1 | -7.4% | -0.6%
CCOCCc1nn2c(=O)cc(COC(=O)c3ccccc3Br)nc2s1 | . | . | . | 0.8 | . | . | .
CCOc1ccc(-c2c(C(=O)N/N=C/c3ccccc3)nnn2-c2nonc2N)cc1 | -7.3 | 28.3 | 0.5 | 3.8 | -2.3 | . | .
CC(NC(=O)CN1CCN(c2ncccn2)CC1)c1ccc(F)cc1 (configuration not stated) | -31.8 | -16.4 | 7.6 | 60.1* | 15.6 | 10.6% | 18.6%
CCc1cc(=O)n2c([nH]c3ccccc32)c1C#N | 0.7 | -11.2 | -2.9 | . | 25.4 | . | .
O=S(=O)(NCC(c1ccc2c(c1)OCO2)N1CCN(c2ccccc2)CC1)c1ccccc1 (configuration not stated) | 9.6 | -27.8 | ? | 71.3* | 80.5* | 12.8% | ?
CCNS(=O)(=O)c1ccc2c3c(cccc13)C(=O)N2 | -4.9 | -10.8 | -2.3 | 48.2* | -3.3 | -0.3% | 0.1%
C[C@H]1[C@H](C)CC[C@]2(C)CC[C@]3(C)C(=CC(=O)C4[C@@]5(C)CC[C@H](O)C(C)(C)C5CC[C@]43C)[C@H]12 (some centres not stated) | -0.3 | 0.2 | -4.0 | 0.0 | 20.7 | -1.7% | -0.8%
Cc1nn(-c2ccccc2)c(C)c1/C=N/N1CCN(c2ccccn2)CC1 | -2.1 | 2.3 | 9.2 | 19.0 | 15.8 | ? | 17.4%
Cn1c(CCN2CCN(c3ccccn3)CC2)nc2cc(NC(=O)COc3ccc([N+](=O)[O-])cc3)ccc21 | 2.9 | -13.9 | 2.4 | 82.0* | 30.8* | 14.6% | 18.4%
COC(=O)c1ccc(NC(=O)CN2CCN(c3ccccn3)CC2)cc1 | 13.2 | -22.1 | 46.3* | 64.2* | 68.5* | -3.3% | ?
COc1ccc(S(=O)(=O)Nc2ccc3c(c2)n(C)c(=O)n3C)cc1F | -4.4 | 0.1 | 3.6 | -0.6 | -2.5 | . | .
O=C(C[n+]1cc(-c2ccccc2)n2c1CCC2)Nc1nc(-c2ccc(F)cc2)cs1 | -20.1 | -23.1 | 4.8 | 75.8* | 75.6* | 23.5% | ?
Cc1ccc(-c2cc(C(=O)Oc3ccc(C#N)cc3)no2)cc1 | . | -9.3 | . | 0.0 | . | . | .
CC(=O)N1CCC(N2CCN(c3ccccc3F)CC2)CC1 | 2.3 | -20.1 | 40.9* | 75.0* | 71.4* | ? | ?
Cn1nc(C(F)(F)F)c2cc(C(=O)Nc3ccc(F)cc3F)sc21 | -20.4 | 10.8 | 3.1 | -0.2 | -5.1 | . | .
C=CCn1c(-c2sc3nc(C)cc(C)c3c2N)n[nH]c1=S | 2.4 | 4.4 | 2.6 | -1.5 | 31.6* | 13.0% | -13.3%
CC1CC(C)CN(CCCNC(=O)CN2C(=O)CSc3ccc(S(=O)(=O)N4CCOCC4)cc32)C1 (configuration not stated) | -24.3 | -18.1 | 1.8 | 29.2 | 40.2* | -3.9% | 7.6%
Cc1nc2ccc(S(=O)(=O)N(C)CC(=O)Nc3ccc(Br)c(C)c3)cc2s1 | . | 9.4 | . | 1.4 | . | . | .
SMILES | D2 PAM-1 | D2 PAM-2 | D2 ag-1 | D2 ag-2 | D2 antag | D3 arrestin ag | D2 ag-3
Cc1oc(-c2cccc(Cl)c2)nc1CN1CCC(C(=O)NCCCN2CC(C)CC(C)C2)CC1 (configuration not stated) | -9.8 | -13.1 | -2.1 | 34.8* | 20.2 | -13.1% | 4.4%
CC1CC1c1ccc(/C=C(\C#N)C(=O)Nc2ccccc2Cl)o1 (configuration not stated) | -8.2 | . | 1.7 | . | . | . | .
c1ccc(CN2CCN(CCOCCOc3cccc4ccccc34)CC2)cc1 | -6.4 | -23.8 | 0.6 | 1.5 | -4.8 | . | .
Cc1c(Cl)cccc1NC(=O)Cn1c(=O)n(Cc2ccco2)c(=O)c2sc3ccccc3c21 | . | 3.9 | . | -1.0 | . | . | .
O=C(Cn1c(=O)c2cccn2c2ccc(F)cc21)NCCCN1CCN(c2ccccc2F)CC1 | -33.8 | -19.2 | ? | 78.9* | 81.8* | 4.4% | ?
CCN(CC)c1ccc(/C=C(/C#N)C(=O)NC(C)C)o1 | -8.6 | -6.9 | -4.1 | 9.5 | 8.8 | . | .
